RecA splice inh – Mtb RecA intein splicing inhibitors, primary screen, biochemical, fluorescence, HTS; Protein RecA (Mycobacterium tuberculosis (strain ATCC 25618 / H37Rv)), P9WHJ3; hit rate 0.75% among 290,000; inhibition, % (concentration not given with the values); cell-free RecA intein splicing; in the data active means inhibition above about 30%;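 further: 0% = vehicle wells and 100% = reference inhibitor control wells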
Mtb FBA inh – Mtb FBA enzyme inhibitors, primary screen, biochemical, fluorescence, strain H37Rv. inhibition, % at 1 µM. Fructose-bisphosphate aldolase (Mycobacterium tuberculosis (strain ATCC 25618 / H37Rv)), …. AID 588726, 2011. hit rate 2.3% among 360,000. purified M. tuberculosis FBA, fluorescence read-out; in the data active means inhibition above about 27%;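 further: 0% = vehicle and 100% = reference inhibitor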
Target sequence (P9WQA3 whole entry, looked up): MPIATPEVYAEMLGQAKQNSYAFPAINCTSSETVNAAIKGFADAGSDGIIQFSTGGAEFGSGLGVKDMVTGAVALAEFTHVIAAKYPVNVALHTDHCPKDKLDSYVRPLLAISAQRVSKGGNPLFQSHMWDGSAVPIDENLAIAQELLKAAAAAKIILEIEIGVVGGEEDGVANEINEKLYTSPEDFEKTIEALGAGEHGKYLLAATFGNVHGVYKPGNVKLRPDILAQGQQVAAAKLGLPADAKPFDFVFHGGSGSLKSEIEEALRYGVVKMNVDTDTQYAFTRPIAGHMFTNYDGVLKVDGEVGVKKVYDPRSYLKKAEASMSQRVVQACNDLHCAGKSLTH
Mtb bLac sens – beta-lactam sensitization of Mtb H37Rv, H37Rv; inhibition, % at 25 µM; hit rate 0.27% among 330,000; M. tuberculosis H37Rv growth with meropenem, percent inhibition; call rule not given here;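 further: growth measured after seven days incubation then overnight dye step; 0% = bacteria only wells and 100% = bacteria with antibiotic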
CCHF vOTU inh – CCHFV vOTU protease inhibitors, primary screen, biochemical, Pep-AMC substrate, fluorescence. hit rate 0.55% among 370,000. Crimean-Congo hemorrhagic fever virus L polyprotein viral ovarian tumor (vOTU) protease …. inhibition, % at 11.5 µM; further: 0% = vehicle wells with enzyme and 100% = no enzyme wells
GDH-TPI counter-1 – GDH-TPI coupling enzyme inhibitors, primary screen, artefact control for M. tuberculosis FBA inhibitor project, biochemical, absorbance, full deck; GDH-TPI coupled enzyme counterscreen, NADH absorbance; inhibition, % at 4.8 µM; hit rate 1.2% among 360,000;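 further: 0% = DMSO wells and 100% = wells lacking the enzyme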
Mtb FBA inh conf – M. tuberculosis aldolase blockers, biochemical, fluorescence, strain H37Rv, confirmation; shares compounds with Mtb FBA inh; purified M. tuberculosis FBA, fluorescence read-out; inhibition, % at 1 µM; hit rate 78% among 5,600; AID 651616, 2012; in the data active means inhibition above about 27%;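 further: 0% = vehicle wells and 100% = reference inhibitor wells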
GDH-TPI counter-2 – GDH-TPI coupling enzyme inhibitors, artefact control for M. tuberculosis FBA inhibitor project, biochemical, fluorescence, high throughput; shares compounds with Mtb FBA inh; GDH-TPI coupled enzyme counterscreen; inhibition, % at 1 µM; hit rate 81% among 5,600; in the data active means inhibition above about 10%
* marks the source's active call; other numbers are inactive results; / = no result shown; + = active, no number. Most compounds without a hit are left out; they make up all but 4.2% or so of the library. Unless noted, no stated cut-off is given here; in the data, active means inhibition above about 30%; inactive means the rest.

SMILES	RecA splice inh	Mtb FBA inh	Mtb bLac sens	CCHF vOTU inh	GDH-TPI counter-1	Mtb FBA inh conf	GDH-TPI counter-2
CC(C)=CCC/C(C)=C/CC/C(C)=C/COc1ccc2ccc(=O)oc2c1	/	30*	14	-25	2	-7	-8
CCN(CC)c1ccc(C=C2SC(=S)NC2=O)cc1	/	-39	/	16	22	/	/
Cc1cc(C)cc(N2CC(O)=C(c3nc4ccccc4c(=O)[nH]3)C2=N)c1	2	34*	-5	10	6	3	0
CCC(C(=O)NC1CCCC1)n1c(-c2ccccn2)nc2ccccc21 (stereo not given)	/	/	/	-5	/	/	/
O=S1(=O)c2c(cccc2N2CCC[C@@H]2CO)O[C@H]2CCN1C2	/	/	/	3	/	/	/
COC(=O)C1CN(Cc2ccc(Cl)cc2)CCS(=O)(=O)N1Cc1cn(Cc2ccc(F)cc2)nn1 (stereo not given)	/	/	/	3	/	/	/
N#Cc1c(NCCCO)nc(NCc2ccccc2)c2c1CCN(Cc1ccccc1)C2	-180	32*	31	-15	8	116*	108*
Cc1cc(OCC(=O)N2CCOCC2)cc2oc(=O)c3ccccc3c12	-2	54*	3	-20	13	70*	45*
O=C(NCc1nc2ccccc2[nH]1)c1ccc(S(=O)(=O)N2CCOCC2)cc1	-1	2	-12	-9	9	/	/
COc1ccc(-c2c(C)nc3c(-c4ccccn4)cnn3c2N)cc1	1	27*	49	-3	24	68*	67*
Cc1cccc(C(=O)O)c1O	/	38*	/	-1	1	87*	52*
COc1ccc(CCn2c(=N)c(C(=O)NCC3CCCO3)cc3c(=O)n4ccccc4nc32)cc1OC (stereo not given)	1	-4	-3	11	12	/	/
CC(C)Cn1cc(C(=O)NCc2cccs2)c2c3ccccc3n(C)c2c1=O	1	34*	-12	-8	14	192*	144*
CCOC(=O)CCSc1nc(C)c2cc(OC)ccc2n1	1	36*	4	-44	0	140*	116*
Cc1cc2ccccc2n1CCNC(=O)c1ccccc1	3	2	69	9	11	/	/
CN(Cc1ccccc1)C(=O)OCc1cn(Cc2ccc(C(F)(F)F)cc2)nn1	/	/	/	15	/	/	/
CCOC(=O)c1cc2sc(C)cc2n1CC(=O)N1CCOCC1	0	1	0	12	8	/	/
CCOC(=O)Nc1nnc(-c2ccc(OC)cc2)s1	-2	52*	4	0	8	158*	121*
CCc1nnc(SCc2cn3c(C)cc(C)nc3n2)n1N	-3	39*	-9	-3	-5	45*	53*
Cc1ccc(-c2cc(C(=O)NN=Cc3ccc(N(C)C)cc3)[nH]n2)cc1C	/	/	/	-6	/	/	/
O=C1c2ccc(-c3ccc4c(c3)C(=O)N(CCCO)C4=O)cc2C(=O)N1CCCO	2	36*	-2	-6	2	9	-5
O=C(O)CCN1C(=O)c2ccc(NC(=O)CSCc3ccccc3)cc2C1=O	-3	6	-1	-7	6	/	/
CC(C)(C)OC(=O)NCc1ccccc1/C=C/S(=O)(=O)NCc1ccc(F)cc1	/	/	/	11	/	/	/
Cn1c(=O)c2cc(NC(=O)Cc3cccc4ccccc34)ccc2n1-c1ccccc1	/	4	/	-5	7	/	/
Cc1coc2c1c(C)cc1oc(=O)c(CC(=O)NCCC(=O)O)c(C)c12	0	91*	10	-86	10	62*	57*
